This is an account of results in PubChem BioAssay (Tox21).

Experiment [1] in a line: Nuclear factor erythroid 2-related factor 2/antioxidant responsive element (Nrf2/ARE) small molecule agonists: qHTS cell viability counter screen in human keratinocytes (AID 1919968; active means well fitted curve in the direction sought with a large enough effect in the repeat runs; an effect the other way counts as inactive or inconclusive; further: nearly all actives have a fitted effect of over 55% in size; further: potency means the concentration at half of the fitted maximal effect). Put shortly: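 KeratinoSens cells (HaCaT keratinocytes stably carrying an ARE-luciferase reporter) were seeded at 1,500 cells/well and rested 5 h at 37 C/5% CO2. They were then exposed to compounds in DMSO for 23 h. Viability was read by CellTiter-Fluor fluorescence after 1 h.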
(Quantitative high-throughput screening tests each substance at several concentrations.)

Experiment [2] in a line: Nuclear factor erythroid 2-related factor 2/antioxidant responsive element (Nrf2/ARE) small molecule agonists: luciferase reporter gene qHTS assay in human keratinocytes (AID 1919969). Further: nearly all actives have a fitted effect of over 35% in size. Further: potency means the concentration at half of the fitted maximal effect.
The nature of experiment [3]: G protein-coupled receptor (GPCR) small molecule agonists, calcium flux assay: HEK293 wild type cell line counter screen (AID 1920065). Put shortly:
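Cells were plated and cultured 18 h at 37 C/5% CO2, then loaded with calcium dye for 1 h at 37 C. Compounds in DMSO were pin-transferred in agonist mode, and fluorescence (Ex/Em 480/540) was read kinetically for 3 min at 1 s intervals.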
In general terms: A change in cytosolic calcium serves as a functional read-out for many receptors and channels.

Experiment [4] in a line: p53 small molecule agonists, cell-based qHTS assay with human liver microsomes: qHTS cell viability counter screen (AID 1963579). Further: nearly all actives have a fitted effect of over 45% in size. Put shortly: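 p53RE-bla cells (4,000/well) were pre-incubated 5 h at 37 C, then given compounds in DMSO plus human liver microsomes (0.5 mg/mL final) and NADPH (0.5 mg/mL final) for 16 h at 37 C. Viability was read by CellTiter-Glo luminescence.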

Experiment [5] in a line: p53 small molecule agonists, cell-based qHTS assay: qHTS cell viability counter screen (AID 1963581). Further: nearly all actives have a fitted effect of over 45% in size. Further: potency means the concentration at half of the fitted maximal effect. Put shortly: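 p53RE-bla HCT-116 cells were exposed to compounds for 16 h at 37 C; after the beta-lactamase FRET read in the same wells, CellTiter-Glo was added and luminescence (intracellular ATP) read after 30 min at room temperature.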
A short description of experiment [6]: p53 small molecule agonists, cell-based qHTS assay (AID 1963582; active means well fitted activation curve with a large enough effect in the signal ratio in the repeat runs, not every such curve was filed as active; the % refers to the signal ratio). In short, it runs like this:
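p53RE-bla beta-lactamase reporter cells rested 5 h at 37 C/5% CO2, then received compounds in DMSO by pin transfer and were incubated 16 h at 37 C. LiveBLAzer B/G FRET substrate was loaded for 2 h at room temperature before fluorescence reading.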

Experiment [7] addresses 5-hydroxytryptamine receptor 2A (Homo sapiens) (UniProt P28223). Nature of the experiment: 5-hydroxytryptamine receptor 2A (HTR2A) small molecule antagonists, cell-based qHTS assay (AID 1963586). Further: nearly all actives have a fitted effect of over 45% in size. Put shortly: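 Antagonist-mode intracellular calcium assay: DOI (4 nM) added after 5 min compound pre-incubation at room temperature to dye-loaded HTR2A-CHO cells. Fluorescence followed for 3 min, sampled every second.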

Experiment [8] has the same target. Nature of the experiment: 5-hydroxytryptamine receptor 2A (HTR2A) small molecule agonists, cell-based qHTS assay (AID 1963587). Further: nearly all actives have a fitted effect of over 30% in size. Put shortly:
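CHO cells stably expressing human HTR2A, plated 18 h, loaded with calcium dye 1 h at 37 C. Agonist mode: compounds added and intracellular calcium fluorescence recorded kinetically for 2 min at 1 sec intervals.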

Experiment [9] has as its target Muscarinic acetylcholine receptor M1 (Homo sapiens) (UniProt P11229). Nature of the experiment: Cholinergic receptor muscarinic 1 (CHRM1) small molecule agonists, cell-based qHTS assay (AID 1963589). Further: nearly all actives have a fitted effect of over 35% in size. Put shortly:
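CHO cells stably expressing human CHRM1, seeded 18 h at 37 C/5% CO2, dye-loaded 1 h at 37 C, then given compound in agonist mode; intracellular calcium fluorescence read kinetically at 1 s intervals. Fifteen concentrations, three independent runs.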

Experiment [10] is described as follows: cAMP Responsive Elements (CRE) small molecule antagonists, cell-based qHTS assay (AID 1963591; active means well fitted inhibition curve with a large enough effect in the signal ratio in the repeat runs, not every such curve was filed as active; the % refers to the signal ratio). In short, it runs like this: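 CRE-bla HEK293T cells were plated 18 h at 37 °C/5% CO2, pinned with compound in DMSO, then stimulated with NKH477 at 0.25 uM final for 3 h. LiveBLAzer B/G FRET substrate was added and plates incubated 2 h at room temperature.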
The target of experiment [11] is Beta-2 adrenergic receptor (Homo sapiens) (UniProt P07550). The experiment in a line: Adrenergic beta2 receptor (ADRB2) small molecule antagonists, cell-based qHTS assay (AID 1963592). Further: series mostly up to about 92 µM; nearly all actives have a fitted effect of over 50% in size. In short, it runs like this:
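Cells (CHO, stable ADRB2 overexpression) incubated 18-20hr at 37C; compounds added from DMSO; agonist mix (1nM isoproterenol, 100uM IBMX, 25uM Ro-20-1724) added; 0.5hr RT; d2-cAMP and anti-cAMP-cryptate added; 1hr RT; 665/615 nm read.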

Experiment [12] has the same target. The experiment in a line: Adrenergic beta2 receptor (ADRB2) small molecule agonists, cell-based qHTS assay (AID 1963593).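 Further: CHO cells stably overexpressing human ADRB2.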 Put shortly:
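CHO cells stably over-expressing ADRB2 were plated overnight at 37C, then dosed with compounds plus a stimulation mix containing 100uM IBMX and 25uM Ro-20-1724 for 0.5hr at room temperature. cAMP was measured by HTRF competition, 1hr.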

In experiment [13] the target is D(2) dopamine receptor (Homo sapiens) (UniProt P14416). The experiment in a line: Dopamine D2 receptor (DRD2) small molecule agonists, cell-based qHTS assay (AID 1963594). Further: nearly all actives have a fitted effect of over 35% in size. Put shortly: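 HEK293 cells stably expressing human DRD2, pre-treated with PDE inhibitor Ro20-1724 (0.1 mM final) and compound 10 min at room temperature, then stimulated with NKH477 (200nM […]) for 30 min. cAMP read by HTRF (665/620 nm).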
Chain of D(2) dopamine receptor (Homo sapiens) (P14416 whole entry, looked up): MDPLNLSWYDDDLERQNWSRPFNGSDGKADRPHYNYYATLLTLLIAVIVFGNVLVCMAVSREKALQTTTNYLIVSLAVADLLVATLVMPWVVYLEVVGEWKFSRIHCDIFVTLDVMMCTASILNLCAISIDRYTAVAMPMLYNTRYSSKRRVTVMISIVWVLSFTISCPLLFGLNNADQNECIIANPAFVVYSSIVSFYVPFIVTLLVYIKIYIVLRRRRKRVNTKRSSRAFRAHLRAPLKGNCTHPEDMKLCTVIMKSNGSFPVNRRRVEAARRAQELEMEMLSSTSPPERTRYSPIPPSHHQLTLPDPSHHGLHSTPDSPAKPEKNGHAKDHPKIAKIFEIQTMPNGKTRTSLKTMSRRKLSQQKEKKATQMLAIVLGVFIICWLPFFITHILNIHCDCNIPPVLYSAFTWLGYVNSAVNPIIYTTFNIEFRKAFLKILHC

Experiment [14] shares this target. Nature of the experiment: Dopamine D2 receptor (DRD2) small molecule antagonists, cell-based qHTS assay (AID 1963595; active means well fitted inhibition curve with a large enough effect in the signal ratio in the repeat runs, with a control signal flat; the % refers to the signal ratio). Put shortly: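 HEK293 cells stably expressing DRD2 were preincubated with 0.1 mM Ro20-1724, then with compound for 10 min at room temperature. Cells were stimulated with 200 nM NKH477 plus 12 nM quinpirole for 30 min, and cAMP was read by HTRF.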

A short description of experiment [15]: p53 small molecule agonists, cell-based qHTS assay with rat liver microsomes (AID 1963578). In short, it runs like this: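 p53RE-bla cells were exposed to compounds together with rat liver microsomes (0.5 mg/mL final) and NADPH (0.5 mg/mL final) for 16 h at 37 C, then read by LiveBLAzer beta-lactamase fluorescence after 2 h at room temperature.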
Experiment [16] is described as follows: p53 small molecule agonists, cell-based qHTS assay with rat liver microsomes: qHTS cell viability counter screen (AID 1963580). Further: nearly all actives have a fitted effect of over 45% in size. In short, it runs like this: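 p53RE-bla HCT-116 cells were exposed 16 h at 37 C to compounds with rat liver microsomes (0.5 mg/mL) and NADPH (0.5 mg/mL). Viability was measured in the same wells as ATP content by CellTiter-Glo luminescence.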

In experiment [17] the target is Muscarinic acetylcholine receptor M1 (Homo sapiens) (UniProt P11229). Nature of the experiment: Cholinergic receptor muscarinic 1 (CHRM1) small molecule antagonists, cell-based qHTS assay (AID 1963588). Further: nearly all actives have a fitted effect of over 40% in size. Further: potency means the concentration at half of the fitted maximal effect. Put shortly:
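CHRM1-CHO calcium-flux assay, antagonist mode. Cells were seeded 18 h, dye-loaded 1 h at 37 C and given compound for 5 min at RT, then acetylcholine was added at 50nM. FDSS fluorescence was read 3 min; 15 concentrations, three runs.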

A short description of experiment [18]: cAMP Responsive Elements (CRE) small molecule agonists, cell-based qHTS assay (AID 1963590). In short, it runs like this: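 CRE-bla HEK 293T cells in DMEM with 10% dialyzed FBS, NEAA, pyruvate and 25 mM HEPES were plated 18 h at 37 C/5% CO2, then exposed to compounds in DMSO for 3 h before LiveBLAzer B/G FRET substrate addition.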
In experiment [19] the target is KiSS-1 receptor (Homo sapiens) (UniProt Q969F8). Nature of the experiment: Human kisspeptin (KISS1R) small molecule agonists, calcium flux assay in KISS1R-HEK293 cells (AID 1920064; active means well fitted curve in the direction sought with a large enough effect in the repeat runs; an effect the other way counts as inactive or inconclusive). In short, it runs like this:
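HEK293 cells stably expressing human KISS1R were plated 18 h at 37 °C, loaded with calcium dye for 1 h at 37 °C, then given compound by pin tool. Fluorescence (Ex/Em 480/540) was read kinetically for 3 min.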

Experiment [20] can be described thus: p53 small molecule agonists, cell-based qHTS assay with human liver microsomes (AID 1963577). Put shortly:
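p53RE-bla reporter cells were pre-incubated 5 h at 37 C, then treated with compounds plus human liver microsomes (0.5 mg/mL final) and NADPH (0.5 mg/mL final) for 16 h at 37 C. Beta-lactamase activity was read by LiveBLAzer fluorescence after 2 h at room temperature.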

A number with no mark means an inactive call. Inconclusive results are not listed. The source made the active and inactive calls. Unless noted, the call rests on the fitted dose curve.

Chain of 5-hydroxytryptamine receptor 2A (Homo sapiens) (P28223 whole entry, looked up): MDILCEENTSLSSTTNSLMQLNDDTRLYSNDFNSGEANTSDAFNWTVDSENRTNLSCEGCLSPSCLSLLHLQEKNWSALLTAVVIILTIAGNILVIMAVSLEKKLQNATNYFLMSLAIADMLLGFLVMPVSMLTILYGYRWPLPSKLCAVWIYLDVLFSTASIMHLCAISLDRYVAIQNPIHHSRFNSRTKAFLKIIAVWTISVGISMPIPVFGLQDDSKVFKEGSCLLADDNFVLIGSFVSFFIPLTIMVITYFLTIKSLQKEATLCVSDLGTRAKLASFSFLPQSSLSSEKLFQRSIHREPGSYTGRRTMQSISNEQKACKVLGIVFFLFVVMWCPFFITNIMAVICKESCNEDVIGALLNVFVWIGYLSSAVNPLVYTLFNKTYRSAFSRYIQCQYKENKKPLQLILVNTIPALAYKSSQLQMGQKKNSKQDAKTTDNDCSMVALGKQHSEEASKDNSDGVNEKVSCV
Chain of Muscarinic acetylcholine receptor M1 (Homo sapiens) (P11229 whole entry, looked up): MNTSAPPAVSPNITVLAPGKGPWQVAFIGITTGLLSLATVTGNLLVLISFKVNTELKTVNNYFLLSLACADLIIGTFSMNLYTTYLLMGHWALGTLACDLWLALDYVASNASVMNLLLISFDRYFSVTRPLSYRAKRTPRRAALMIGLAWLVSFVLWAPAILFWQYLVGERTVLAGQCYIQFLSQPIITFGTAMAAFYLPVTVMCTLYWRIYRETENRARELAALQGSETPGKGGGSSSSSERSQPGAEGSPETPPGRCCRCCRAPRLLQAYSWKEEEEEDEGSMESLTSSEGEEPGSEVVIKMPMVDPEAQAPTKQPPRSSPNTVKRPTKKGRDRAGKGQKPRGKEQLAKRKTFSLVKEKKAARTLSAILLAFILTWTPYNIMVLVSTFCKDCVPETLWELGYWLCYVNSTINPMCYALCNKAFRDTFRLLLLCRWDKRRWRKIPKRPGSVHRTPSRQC
Chain of KiSS-1 receptor (Homo sapiens) (Q969F8 whole entry, looked up): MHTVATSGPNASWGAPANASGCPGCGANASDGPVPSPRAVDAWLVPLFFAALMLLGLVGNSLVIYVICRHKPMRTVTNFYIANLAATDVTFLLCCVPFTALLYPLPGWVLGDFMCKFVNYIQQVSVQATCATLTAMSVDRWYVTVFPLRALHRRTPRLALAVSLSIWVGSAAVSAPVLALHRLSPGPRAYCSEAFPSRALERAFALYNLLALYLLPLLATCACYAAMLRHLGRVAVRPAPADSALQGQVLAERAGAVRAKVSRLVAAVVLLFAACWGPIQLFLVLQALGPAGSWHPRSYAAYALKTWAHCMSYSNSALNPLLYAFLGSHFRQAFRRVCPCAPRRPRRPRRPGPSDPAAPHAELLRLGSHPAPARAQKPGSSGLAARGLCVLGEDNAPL
Chain of Beta-2 adrenergic receptor (Homo sapiens) (P07550 whole entry, looked up): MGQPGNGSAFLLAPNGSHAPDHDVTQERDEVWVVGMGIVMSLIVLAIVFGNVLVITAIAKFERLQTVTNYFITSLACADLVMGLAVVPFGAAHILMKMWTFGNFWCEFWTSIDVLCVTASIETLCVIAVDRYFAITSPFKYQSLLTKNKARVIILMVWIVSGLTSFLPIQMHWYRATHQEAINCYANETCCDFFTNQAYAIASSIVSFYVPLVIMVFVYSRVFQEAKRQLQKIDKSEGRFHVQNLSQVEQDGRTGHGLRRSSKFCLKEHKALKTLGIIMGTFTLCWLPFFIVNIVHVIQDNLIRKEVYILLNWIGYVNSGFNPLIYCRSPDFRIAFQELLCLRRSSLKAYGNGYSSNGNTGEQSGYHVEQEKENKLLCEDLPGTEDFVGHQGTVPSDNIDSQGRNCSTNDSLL

As for `COP(=S)(OC)Oc1c(Cl)cc(C)cc1Cl`, the Potency result in [1], in experiment [2], in experiment [3], in [4], in experiment [5] and in [6] was “inactive” throughout. Further, the Potency result in experiment [7], in experiment [8], in [9], in [10], in [11] and in experiment [12] was “inactive” throughout. Moreover, the Potency entry in [13] and in experiment [14] was “inactive” throughout.

`COc1ccc([N+](=O)[O-])cc1O`: the Potency result in experiment [1], in experiment [2], in experiment [15], in [4], in experiment [16] and in experiment [5] was “inactive” each time. In addition, the Potency entry in [6], in experiment [7], in [8], in experiment [17], in [9] and in experiment [18] was “inactive” each time. Besides, the Potency entry in experiment [11], in [12] and in experiment [14] was “inactive” throughout.

On to `Nc1ccc([N+](=O)[O-])cc1`, for which the Potency in experiment [1] is 61.1 µM (active); in experiment [2], 24.3 µM (active); in [5], 8.39 µM (active). Also, the Potency result in [19], in [3], in experiment [20], in [15], in experiment [9] and in experiment [11] was “inactive” in each case. In experiment [14], the Potency entry was “inactive”.

With `COCc1cnc(C2=NC(C)(C(C)C)C(=O)N2)c(C(=O)O)c1` (stereo unspecified), the Potency entry in experiment [1], in experiment [2], in experiment [3], in experiment [4], in experiment [16] and in [7] was “inactive” throughout. For the same compound, the Potency entry in experiment [8], in experiment [17], in experiment [9], in experiment [10], in experiment [11] and in experiment [12] was “inactive” throughout. For the same compound, in experiment [14], the Potency result was “inactive”.

For `O=C1OC(c2ccc(O)c(S(=O)(=O)O)c2)(c2ccc(O)c(S(=O)(=O)O)c2)c2c(Br)c(Br)c(Br)c(Br)c21`, the Potency entry in experiment [1], in [19], in experiment [3], in experiment [15], in [4] and in experiment [16] was “inactive” each time. Moreover, the Potency result in experiment [5], in experiment [6], in experiment [7], in experiment [8], in [17] and in experiment [9] was “inactive” each time. In addition, the Potency entry in experiment [18], in experiment [10], in experiment [11] and in experiment [14] was “inactive” in each case. Also, in experiment [2], the Potency was 8.41 µM (active).

In the case of `COC12CC[C@@]3(C[C@@H]1C(C)(O)C(C)(C)C)[C@H]1Cc4ccc(O)c5c4[C@@]3(CCN1CC1CC1)[C@H]2O5` (stereo partly specified), the Potency is 30.4 µM (active) in experiment [1] and 33.2 µM (active) in [17]. Also, the Potency entry in [2], in experiment [19], in [3], in experiment [20], in [15] and in experiment [5] was “inactive” in each case. For the same compound, the Potency result in [9], in experiment [11] and in experiment [13] was “inactive” in each case.

For the compound `COc1ccc2[nH]cc(CCN(C(C)C)C(C)C)c2c1`, the Potency result in experiment [1], in experiment [2], in experiment [19], in experiment [3], in experiment [20] and in experiment [15] was “inactive” throughout. The Potency entry in [4], in [16], in [6], in experiment [17], in experiment [9] and in experiment [18] was “inactive” each time. Besides, the Potency entry in [11], in experiment [12], in experiment [13] and in experiment [14] was “inactive” throughout.
